# Rows were chosen to be rich in hits. Some 7.2% of all compounds tested hit in one or more screens of this group.
# ALR H2O2 inh – human ALR oxidase inhibition via reduced H2O2. P55789. purified ALR, DTT oxidation, H2O2 HRP-luminol luminescence. inhibition, % (test concentration not listed). actives 3.8% (n = 290,000). AID 485317;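 active = mean replicate inhibition above about 79%, with every replicate also reaching it, limit read from the data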
# Target sequence (P55789 whole entry, looked up): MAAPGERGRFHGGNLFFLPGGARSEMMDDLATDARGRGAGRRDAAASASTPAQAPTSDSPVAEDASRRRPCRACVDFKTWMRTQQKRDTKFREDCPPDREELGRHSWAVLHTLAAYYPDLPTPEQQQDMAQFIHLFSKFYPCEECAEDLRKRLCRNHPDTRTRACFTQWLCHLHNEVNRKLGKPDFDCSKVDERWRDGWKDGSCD
# Bfl-1 A1 inh – inhibitors of the anti-apoptotic protein A1, read as caspase activation | AID 2462 | actives 0.066% (n = 330,000) | MEF A1-2A-BIM cells, Caspase-Glo 3/7 luminescence, 3 h; percent of clofoctol response, vehicle zero | caspase activation, % (no concentration beside the values);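 active = over half of replicate activation scores above 10%, or exactly half above 10 with the replicate mean above 10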
# Efflux pump inh – inhibitors of Candida antifungal efflux pumps expressed in yeast; AID 485275; S. cerevisiae Candida pump triplex, Nile Red efflux; actives 0.44% (n = 330,000); inhibition, % at 10 µM;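 active = plate passing quality check with inhibition over a set limit, or well fluorescence over plate mean plus 4 SD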;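 note: Nile Red retained in pooled yeast measured as flow cytometry median fluorescence; higher means more Nile Red kept so more efflux inhibition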
# VLA-4 inh – inhibition in a human VLA-4 binding assay; actives 0.2% (n = 330,000); P13612; inhibition, % (about 7 µM as worked out from the volumes in the protocol); VLA-4 expressing cells, ligand binding flow cytometry; in the data active = inhibition above about 50%
# AHR activator – activates the human aryl hydrocarbon receptor; P35869; AHR-responsive luciferase reporter cells, luminescence; activation, % at 5 µM; actives 2.5% (n = 320,000); in the data active = activation above about 47%
# Mot1-301 SUMO – blocks SUMOylation pathway, rescuing yeast Mot1-301 growth; S. cerevisiae Mot1-301 growth rescue, ATP luminescence, 38.5C; percent above DMSO median, 100 means doubled; growth rescue, % at 18.8 µM; actives 1% (n = 320,000); AID 2716;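 active = every valid replicate shows activation above 250% relative to neutral control wells; inactive = the rest, any valid replicate at or below 250%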
# Mot1 SUMO dose – inhibits SUMO pathway, affecting Mot1-301 yeast growth; shares compounds with Mot1-301 SUMO; 2,300 tested, under 10 active; growth activity, percent, % at 42 µM; S. cerevisiae Mot1-301 galactose growth, ATP luminescence, 24 h; -100 = growth of slx-deleted rescue strain;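 active = Signal drops as the depositor expects, and the fitted half-maximal dose is no more than ten times the top valid tested dose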;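 note: more negative values mean stronger growth rescue toward the control strain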
# A number is an active result; . = inactive; ? = inconclusive; / = not tested or not shown; + = active, no number; ! = a repeat was not active.
SMILES,ALR H2O2 inh,Bfl-1 A1 inh,Efflux pump inh,VLA-4 inh,AHR activator,Mot1-301 SUMO,Mot1 SUMO dose
COc1ccc([N+](=O)[O-])cc1NC(=S)NC(C)=O,.,.,.,.,.,.,/
CS(=O)(=O)Nc1nc2n(n1)C(c1ccccc1)CC(c1ccccc1)N2 (centres undefined),.,.,.,.,.,.,/
CCN(CC)c1nc2c(c(=O)[nH]c(=O)n2C)n1CCOc1ccccc1,.,.,.,.,.,710,.
O=C(c1cc([N+](=O)[O-])ccc1N1CCOCC1)N1CCCCC1,.,.,.,.,.,.,/
CC1CC(C)(C)NC(=S)N1CC(=O)NCc1ccc(F)cc1 (centres undefined),/,.,.,.,.,835,.
N#CCCN1CCN(S(=O)(=O)c2ccc(C3CCCCC3)cc2)CC1,/,.,.,.,.,.,/
COc1ccc(NC(=O)CN(c2ccc(C(C)C)cc2)S(=O)(=O)c2c(C)noc2C)cc1OC,.,.,.,.,.,367,.
CCCCn1c(N)c(N(CCOC)C(=O)C(C)N2C(=O)c3ccccc3C2=O)c(=O)[nH]c1=O (centres undefined),.,.,.,.,.,.,/
Cc1ccc(CSCCNC(=O)c2ccc(NS(C)(=O)=O)cc2)cc1,.,.,.,.,.,453,.
CCOC(=O)C1CCCN(C(=O)c2cc(-c3ccc(F)cc3)nc3ccccc23)C1 (centres undefined),.,.,.,.,.,463,.
C(=N\N1CCN(C2c3ccccc3-c3ccccc32)CC1)/c1ccncc1,.,.,.,.,.,+,.
O=C1c2cc(N3CCCC3)c([N+](=O)[O-])cc2C(=O)N1c1ccccc1,.,.,.,.,.,377,.
CCCc1nn2c(=O)cc(CSCC(=O)Nc3ccc(OC)cc3)nc2s1,.,.,.,.,.,539,.
COc1ccc(-c2nc3c(c4nnc(SC(C)C(=O)Nc5ccc(C)cc5)n24)COC(C)(C)C3)cc1 (centres undefined),.,.,.,.,.,.,/
O=C(Nc1ccc(CN2CCOCC2)cc1)c1ccc(Cl)cc1,.,.,.,.,.,.,/
COc1ccccc1N1CCN(C(=O)CCc2nnc3ccc(N4CCOCC4)nn23)CC1,.,.,.,.,.,.,/
CCc1ccc(NC(=O)Cn2c(=O)c3cccn3c3ccccc32)cc1,.,.,.,.,.,.,/
CN(C)CCOC(=O)CCc1ccccc1,.,.,.,.,.,560,.
C[n+]1cc(C(=O)N2CCCCC2)ccc1/C=C/c1c[nH]c2ccccc12,.,.,.,.,.,.,/
Cc1nc2c(-c3ccc(F)cc3)cnn2c2c1CCC2,.,.,.,.,71,583,.
CC(=O)c1ccc(Oc2cc(C)nc(N3CCOCC3)n2)cc1,.,.,.,.,.,436,.
Cc1ccc(NC(=O)Cn2nnc(C(=O)NCc3ccc4c(c3)OCO4)c2N)cc1,.,.,.,.,.,550,.
Cc1ccc(Sc2cnc(N)nc2C)cc1,.,.,.,.,.,.,/
Cc1cc(C)nc(Nc2ncc(O)n2-c2ccc(C)c(C)c2)n1,.,?,.,.,.,.,/
Cc1ccc(NC(=O)c2cccc(S(=O)(=O)N3CCN(C)CC3)c2)cc1F,.,.,.,.,.,.,/
SMILES,ALR H2O2 inh,Bfl-1 A1 inh,Efflux pump inh,VLA-4 inh,AHR activator,Mot1-301 SUMO,Mot1 SUMO dose
CCOC(=O)Cc1csc(NC(=O)NC2(C(F)(F)F)Oc3ccccc3O2)n1,.,.,.,.,.,770,.
O=C(Nc1ccc([N+](=O)[O-])cn1)C1CC1,.,.,.,.,.,573,.
CC(=O)N1c2ccccc2Nc2ccccc21,.,.,.,.,.,.,/
COc1ccc(-c2cc(C#N)nc(NN)n2)cc1,.,.,.,.,.,.,/
COc1ccccc1CN(C)C(=O)c1ccc2c(c1)NC(=O)CS2,.,.,.,.,.,.,/
Cc1ccc(S(=O)(=O)N2[C@@H](c3ccccc3F)C(C(=O)O)=CC[C@H]2c2ccc3c(c2)OCO3)cc1,.,.,.,.,.,497,.
O=S(=O)(c1ccc(Br)cc1Cl)N1CCCN(c2ccc(C(F)(F)F)cn2)CC1,.,.,.,.,.,.,/
CCCCCC(=O)NC(=S)Nc1ccc2oc(=O)ccc2c1,.,.,.,.,.,.,/
CCOc1ccc(/C=N/NC(=O)c2ccc(CSc3nc4ccccc4[nH]3)cc2)cc1,.,.,.,.,.,508,.
Cc1ccc(CNC(=O)CCC2CCCN(Cc3cc4ccccc4o3)C2)o1 (centres undefined),/,.,.,.,.,.,/
CCC(=O)NNc1nc2c(Cl)cccc2s1,.,.,.,.,.,.,/
Cc1nc2ccccn2c1C(=O)NNC(=O)Nc1cccc(C(F)(F)F)c1,.,.,.,.,.,.,/
Clc1ccccc1C(c1ccccc1)(c1ccccc1)n1ccnc1,.,.,.,.,.,662,.
COc1ccc(NC(C#N)c2ccccc2OCc2ccccc2)cc1 (centres undefined),.,.,.,.,.,.,/
CCC(C)[C@H](NC(=O)Nc1ccc(S(N)(=O)=O)cc1)C(=O)OC (some centres undefined),/,.,.,.,.,743,.
CC1(C)Cc2nc3sc4c(OCc5ccccc5)ncnc4c3cc2CO1,.,.,.,.,.,+,.
COc1ccc(CCNC(=O)CSc2nnc(-c3ccco3)c(-c3ccco3)n2)cc1OC,/,.,.,.,.,.,/
Cc1ccc(-c2nnc(SCC#N)n2N)cc1,.,.,.,.,.,+,.
C=CCSC1=C(C#N)C(c2ccc(C(C)C)cc2)CC(=O)N1 (centres undefined),.,.,.,.,.,405,.
COc1ccccc1CNC(=O)CN1C(=O)COc2ccc(S(=O)(=O)NC3CCCC3)cc21,.,.,.,.,.,.,/
CC1CCCCC1NC(=O)Cc1ccc(S(=O)(=O)N2CCOCC2)s1 (centres undefined),.,.,.,.,.,.,/
CCc1ccc(NC(=O)CCNS(=O)(=O)c2cccc3nsnc23)cc1,.,.,.,.,.,.,/
S=C(c1ccc(N2CCOCC2)cc1)N1CCCCC1,87,.,.,.,.,367,.
O=C(C1CCC(CNc2c(N3CCCCC3)c(=O)c2=O)CC1)N1CCN(C2CCCCC2)CC1 (centres undefined),.,.,.,.,.,499,.
COc1ccccc1-c1nnc(SCC(=O)NC2CCS(=O)(=O)C2)n1N (centres undefined),.,.,.,.,.,+,.
